VACV E9 pol inh = vaccinia E9 polymerase processive synthesis inhibition; in vitro processive DNA synthesis, absorbance read-out; active compounds read low; normalized absorbance, % (concentration not given with the values); 46,000 compounds, 0.94% hits; in the data active = normalized absorbance mostly below about 85%, no sharp cut-off; inactive = mostly above about 86%
Hits are given with their value; 0 = inactive. Many of the other results were omitted from the sample, so hits are more common in it than they were.

SMILES	VACV E9 pol inh
CN(C)[C@@H]1C(=O)C(C(N)=O)=C(O)[C@@]2(O)C(=O)C3=C(O)c4c(O)cccc4[C@@](C)(O)[C@H]3C[C@@H]12	0
CCOC(=O)c1ccc(N2N=C(C(F)(F)F)/C(=C/C=C/c3ccco3)C2=O)cc1	0
CC1NC(=O)C(C#N)=C(SCc2ccccc2)S1 (stereo not drawn)	63
Cc1ccc(CC2SC(=O)NC2=O)cc1Cl (stereo not drawn)	0
O=C(NCCCN1CCCC1)c1csc2c1CCCCC2	0
Cc1ccc(Cn2nnc3c(=O)n(Cc4cccc(C)c4)cnc32)cc1	0
Cc1csc2c(N3CCN(C(=O)NC(C)(C)C)CC3)ncnc12	60
N#CC1=C(SCc2ccccc2)SC(c2ccc(C(=O)O)cc2)NC1=O (stereo not drawn)	60
CN1C(=O)/C(=c2\sc3nc(-c4ccccc4)nn3c2=O)c2ccccc21	0
Cc1cc(NCc2ccco2)c2ccccc2n1	0
O=C(Nc1ccccc1)C1C2C=CC(C2)C1C(=O)Nc1ccccc1 (stereo not drawn)	0
CCC(=O)Nc1nnc(SCc2cccc(F)c2)s1	0
Cc1cc(Nc2ccccc2)n(C(C)(C)C)n1	0
CCOc1ccc(C(=O)Nc2ccc(-c3nn4c(C)nnc4s3)cc2)cc1	0
Cc1ccc(S(=O)(=O)Nc2c(-c3ccccc3)c3cc(C)ccc3[nH]c2=O)cc1	0
O=C(/C=N/O)Nc1ccccc1C(=O)O	0
CC(CBr)(NS(=O)(=O)c1ccccc1)c1ccccc1 (stereo not drawn)	65
CCN(CC)C(=S)NC(=S)c1ccc(C)cc1	0
O=C1NC(=O)C(Cc2ccc(C(=O)O)cc2)S1 (stereo not drawn)	0
CNc1nc(N2CCc3ccccc32)ncc1F	56
O=C(N/C=C/c1ccco1)OCc1ccc(C(F)(F)F)cc1	0
Cc1cccc2sc(NN)nc12	61
COc1ccc(C(=O)CSC2=NCCCCCC2)cc1	65
CN1C=C/C(=C\c2cc[n+](C)c3ccccc23)c2ccccc21	84
C1=C(c2ccccc2)Nc2ncnn2C1c1cccs1 (stereo not drawn)	0
SMILES	VACV E9 pol inh
O=C1c2ccc(O)c(O)c2C(=O)c2c(O)ccc(O)c21	0
Cc1ccsc1-c1nc(CSCC(=O)O)c(C)o1	0
CC1(C)CC(=O)OC(c2ccccc2)(c2ccccc2)C1	0
CC(C)C1C(=O)OC2(C)CC(C)(C)NC(=S)N12 (stereo not drawn)	0
CCOC(=O)c1c(C)n(C)c2ccc(OCCN(C)C)cc12	65
COc1ccc2cc3cc(C(=O)NCCCN4CCCCCC4)sc3nc2c1	40
CC(C)C(C(=O)O)N1C(=O)/C(=C/c2ccccc2)SC1=S (stereo not drawn)	83
COC(=O)c1ccc(Nc2cc(C)nc3ccccc23)cc1	0
CCOc1ccc(C2C(C#N)=C(N)Oc3c2ccc(=O)c2c(C)oc(C)c32)cc1 (stereo not drawn)	0
COc1ccc2nc(N(CCN(C)C)C(=O)c3cccs3)sc2c1	0
COc1ccccc1N(CCC#N)C(=O)c1cncc(Br)c1	0
CCc1ccc2c(c1)c1nc3ccccc3nc1n2CC	0
COc1ccc(-c2cc(=O)c3cc(OC(=O)Cc4ccccc4)ccc3o2)cc1	0
O=C(O)c1c(-c2ccccc2)oc2ccc(OCc3ccc(Cl)cc3)cc12	0
O=C1c2cccc3cccc(c23)C(=O)N1NCCO	80
CCSC1=C(C#N)C(=O)NC(C(C)C)S1 (stereo not drawn)	0
Cc1ccc2nc3ccc(N4CC(C)CC(C)C4)nn3c(=O)c2c1 (stereo not drawn)	0
COc1cc(OC)c2nc(C)c3c(c2c1)CN(C(=O)Nc1ccccc1)C3	0
CCCC1CCC(c2ccc(C(=O)CCN(C)C)cc2)CC1 (stereo not drawn)	0
Cc1cc(Nc2ccc(O)cc2)c2ccccc2n1	0
O=C(Cn1ccc2ccccc21)Nc1cccc(C(F)(F)F)c1	0
CC1CC(=O)c2cnc(N3CCc4ccccc43)nc2C1 (stereo not drawn)	0
O=C1NC(=O)C(=Cc2cccc3ccccc23)C(=O)N1	0
CC(NC(=O)c1ccc(F)cc1)C(c1ccccc1)N1CCN(C)CC1 (stereo not drawn)	0
COc1cc(S(=O)(=O)N2CCN(c3ccccc3OC)CC2)c(C)cc1C	0
SMILES	VACV E9 pol inh
CC(C)C(=O)Nc1nnc(-c2ccccc2)s1	60
CCOC(=O)c1c(C)n(-c2ccc(OC)cc2)c2ccc(OC)cc12	0
CCn1c2ccccc2c2nc3ccccc3nc21	90
CCc1ccc2oc(-c3ccc(OC)cc3)cc(=NCC(=O)O)c2c1	0
CC1CCc2[nH]c3ccc(C(=O)O)cc3c2C1 (stereo not drawn)	0
Cc1ccccc1-c1nnc(-c2ccccc2C)n1N	0
Cc1ccc2[nH]c(=O)c(CN3CCOCC3)c(-c3ccccc3)c2c1	67
CC(C)(Oc1ccc(Cl)cc1)C(=O)NC1CCCCNC1=O (stereo not drawn)	0
CC(C)c1ccc2c(c1)CCC1C(C)(CNC(=O)/C=C/C(=O)O)CCCC21C (stereo not drawn)	81
COc1ccc2cc3cc(C(=O)NCCC(C)C)sc3nc2c1	0
Cc1ccccc1COc1ccc2oc(-c3ccccc3)c(C(=O)O)c2c1	87
Cc1ccc(NC(=O)c2ccco2)c(N)c1	0
O=C(CSc1nnc(OC(=O)c2cccs2)n1C1CC1)c1ccc2c(c1)OCCO2	0
O=C(COc1ccccc1)NCCN1CCCC1	0
O=C1c2ccccc2C(NCCc2ccccc2)N1CCc1ccccc1 (stereo not drawn)	0
CC1CN(C(=O)NC23CC4CC(CC(C4)C2)C3)c2cc(Cl)ccc2O1 (stereo not drawn)	0
Cc1ccc(/C(O)=C/c2nc3ccccc3[nH]c2=O)cc1C	0
CC1CCN(CC(O)Cn2c3ccccc3c3ccccc32)CC1 (stereo not drawn)	0
Cc1ccc2oc(=O)c3cc(C(=O)N4CCN(c5ccc(F)cc5)CC4)sc3c2c1	0
Cc1cc(SCC(=O)Nc2ccccc2)c2ccccc2n1	0
O=C1C(=O)N(CCCn2ccnc2)C(c2cccc(Br)c2)/C1=C(\O)c1ccccc1 (stereo not drawn)	0
Cc1ccc2cc(C(N)=O)c(=N)oc2c1	0
CCc1cccc(NC(=S)N(CCOC)C(C)c2cccs2)c1 (stereo not drawn)	0
CCc1cccc2c(=O)c(CN(C)C)c(C)[nH]c12	0
COc1ccc2cc(CCNC(=O)Cc3ccccc3)c(=O)[nH]c2c1	0
SMILES	VACV E9 pol inh
O=C(/C=C/c1ccc(Br)o1)Nc1nccs1	0
O=S(=O)(c1cccc(C(F)(F)F)c1)c1cnc2ccccc2n1	0
COC(=O)C(N)Cc1ncc(C(F)(F)F)cc1Cl (stereo not drawn)	0
COc1ccc(Nc2nc(N3CCN(C)CC3)nc3ccccc23)c(OC)c1	53
COc1ccc2sc(N(CCN(C)C)C(C)=O)nc2c1	0
Cc1nn(-c2ccccc2)c(C)c1Sc1ccccc1N	0
CC(C)C(=O)Nc1nnc(-c2ccc(Cl)cc2)s1	0
N=C1S/C(=C/c2ccco2)C(=O)N1c1nccs1	52
O=C(NC1CCCCCC1)c1ccc2c(c1)OCO2	0
Cc1ccc(/C=C2\SC(=O)NC2=O)o1	0
O=C(O)CCCC(=O)Nc1nc2ccccc2[nH]1	0
CCOc1ccc(CNC(=O)COc2cc(=O)n(CC)c3ccccc23)cc1	0
Cc1cccc2c1-c1sc(C(=O)n3c(C)cc4ccccc43)cc1CO2	0
CC(C)c1ccc(NC(=O)C2CCC(CNS(=O)(=O)c3cccs3)CC2)cc1 (stereo not drawn)	0
FC(F)(F)c1ccccc1N=C1CCCc2ccccc21	0

Screens (PubChem BioAssay)
